Results: PubChem BioAssay (NCI)
Compounds without any hit were thinned out: in the full panel of roughly 83,000, 20% have a hit.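 Testing used 96-well plates and a 48-hour single-concentration exposure. Example: -40 means 40% of the starting cells died.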 A number with no mark means an inactive call. Active and inactive are the calls of the source. How the source made its calls: active means growth percent below 10; inactive means the rest.

test system: SR leukemia; test: NCI-60 one-dose screen, 48 h (100 = growth as untreated, 0 = no growth, -100 = all killed); conditions: 10 µM

Compound | growth
COc1ccc(-c2onc(N)c2-c2cc(OC)c3c(c2)OCO3)cc1 | 9.86% (active)
C[C@]12CC[C@@H]3c4ccc(O)cc4CC[C@H]3[C@@H]1CC[C@@H]2NS(=O)(=O)c1ccc(C(F)(F)F)cc1 | 18.9%
O=C(CSc1nnc(-c2ccc(Cl)cc2)o1)Nc1ccc(C(=O)/C=C/c2ccc(Cl)cc2)cc1 | 98.3%
Cc1cc(CCNC=O)c(C)c2c1sc1ccccc12 | 89.4%
COc1cc2cc(Oc3ccc(NC(=O)c4ccc(Cl)c(C(F)(F)F)c4)cc3)c(C)nc2cc1OC | 37.1%
CC(C)(C)c1ccc(S(=O)(=O)N[C@H]2CC[C@H]3[C@@H]4CCc5cc(O)ccc5[C@H]4CC[C@]23C)cc1 | 20.5%
COc1cc2cc(Oc3ccc(NC(=O)c4cccc(C(F)(F)F)c4)cc3)c(C)nc2cc1OC | 28%
COc1ccc(/C=C2\CCCC3=C2NC(N)=NC3c2ccc(OC)c(OC)c2)cc1OC (stereo not drawn) | 28.1%
Cc1c(Cl)cccc1NC(=O)CN1CCOCC1 | 86.1%
CC(C)(C)OC(=O)N1CCc2c(sc3ncnc(N/N=C/c4ccc(Br)cc4)c23)C1 | 36.3%
CCCCc1oc2ccccc2c1C(=O)c1cc(I)c(OCCN(CC)CC)c(I)c1 | -51.8% (active)
CCc1c2c(nc3ccc(OC(=O)N4CCC(N5CCCCC5)CC4)cc13)-c1cc3c(c(=O)n1C2)COC(=O)[C@]3(O)CC | 1.34% (active)
NS(=O)(=O)Oc1ccc(-c2ccc3sccc3c2)cc1 | 115%
